PAX8 inh HTS: PAX8 transcriptional activity inhibition. RMG-I TPO-luciferase reporter, SteadyGlo, 24 h. inhibition, % at 12.6 µM. hit rate 1.2% among 360,000. AID 652154;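 active means mean replicate inhibition at least 60% with every replicate also reaching 60%; inconclusive means only one of the two criteria is met; inactive means mean below 60% and not all replicates reaching 60%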;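 further: luciferase light reporting Pax8 driven TPO promoter activity; plate controls were median of neutral control wells for no effect and mitoxantrone controls for full effect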
MITF TRPM1 inh: inhibitors of MITF-driven TRPM1 promoter in melanoma cells; SK-MEL-5 TRPM1 promoter luciferase, 24 h; inhibition, % at 12.5 µM; hit rate 0.83% among 330,000;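 active means mean inhibition across replicates of 60% or more, whatever share of single replicates reaches that level; inconclusive means some that reach 60%, reason not given; inactive means mean inhibition across replicates below 60%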
MITF TRPM1 HTS: MITF TRPM1 promoter activation in melanoma cells; SK-MEL-5 TRPM1-promoter luciferase, 24 h; % of positive control, neutral wells = 0; activation, % at 12.5 µM; AID 588334; hit rate 0.75% among 300,000;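 active means mean activation of at least 80% with every replicate also reaching 80%; inconclusive means mean reaches 80% but some replicate falls short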;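 further: 0% = neutral control wells and 100% = parthenolide positive control wells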
Wnt act: activators of Wnt/beta-catenin signaling. activation, % at 9.35 µM. hit rate 1.2% among 300,000. Wnt/beta-catenin reporter cell assay, activator, plate reader; in the data active means activation above about 30%, passing the limit was not always enough; inconclusive means no clear call, values can overlap the other calls;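 further: 0% = neutral control wells and 100% = positive control wells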
EWS-Fli block: blocks EWS/Fli oncoprotein-driven transcription; A673 NR0B1-luciferase reporter, viability-normalised; inhibition, % at 12.6 µM; hit rate 0.67% among 350,000;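 active means mean inhibition of at least 50% after viability correction, with every replicate also passing that limit; inconclusive means mean reaches 50% but only one of two replicates passes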;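 further: firefly luciferase signal divided by Alamar Blue viability fluorescence both relative to DMSO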
esBAF inh: blocks esBAF chromatin remodeling in mouse ES cells. hit rate 2% among 350,000. Bmi1-luciferase knock-in reporter, 24 h; 100% = twice the neutral-well signal. reporter increase, % at 12.5 µM. AID 602393; in the data active means activation above about 40%; inconclusive means no clear call, values can overlap the other calls;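 further: 0% = median of the plate's neutral control wells and 100% = double that signal; a rise in the Bmi1 reporter signal indicates esBAF inhibition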
An asterisk follows results filed as active. This is a sample that favours compounds with a hit; in the whole collection about 4% have one here.

How did O=C(Nc1sc2c(c1C(=O)O)CCCC2)c1ccc(F)cc1 do in these assays?
PAX8 inh HTS: 16; Wnt act: 10; EWS-Fli block: -352; esBAF inh: 68*

Results for C/C(=N\N=c1/sc2ccccc2n1C)c1ccccn1 ?
PAX8 inh HTS: -55; MITF TRPM1 inh: -68; MITF TRPM1 HTS: 64; Wnt act: 52*; EWS-Fli block: -81; esBAF inh: inconclusive

Results for C[C@@H]1CCCCO[C@@H](CN(C)C(=O)c2ccccc2)[C@H](C)CN([C@@H](C)CO)C(=O)c2cc(NC(=O)Cc3ccccc3)ccc2O1 ?
PAX8 inh HTS: 3; EWS-Fli block: 3; esBAF inh: 4

What do the screens show for `CC(C)CC#Cc1ccc2c(c1)O[C@H](CN(C)S(=O)(=O)c1ccc(F)cc1)[C@H](C)CN([C@H](C)CO)S2(=O)=O`?
PAX8 inh HTS: 99*; EWS-Fli block: 25; esBAF inh: 9

How did CSc1ccccc1NC(=O)c1noc2c1CCC2 do in these assays?
MITF TRPM1 inh: -20; MITF TRPM1 HTS: 19; Wnt act: -3; esBAF inh: 48*

Results for O=C1NCCC/C1=N/Nc1ccc(F)cc1 ?
PAX8 inh HTS: -15; Wnt act: -1; EWS-Fli block: -7

Results for CNC[C@H]1Oc2c(NC(=O)Nc3ccccc3)cccc2C(=O)N([C@H](C)CO)C[C@@H]1C ?
PAX8 inh HTS: 73*; EWS-Fli block: -2; esBAF inh: -1

Results for C[C@H](CO)N1C[C@H](C)[C@@H](CN(C)Cc2cncnc2)Oc2ncc(/C=C/c3ccccc3)cc2C1=O ?
EWS-Fli block: -8; esBAF inh: -6

What do the screens show for `Cc1ccccc1OCC(=O)NCC(=O)N/N=C/c1ccc(Br)o1`?
PAX8 inh HTS: -38; MITF TRPM1 inh: -4; MITF TRPM1 HTS: 4

Results for COc1ccc(C(=O)NCCOc2ccccc2Cl)c(OC)c1OC ?
PAX8 inh HTS: -217; MITF TRPM1 inh: -83; MITF TRPM1 HTS: 89*; Wnt act: inconclusive; EWS-Fli block: -81; esBAF inh: 68*

What do the screens show for `O=C(CC1CC1)N1CC(=O)N2[C@@H](CO)[C@@H](c3ccc(C#Cc4ccccc4)cc3)[C@@H]2C1`?
EWS-Fli block: -1

What do the screens show for `CCCN1C[C@@H](C)[C@@H](OC)CN(C)C(=O)c2ccc(NS(=O)(=O)c3ccccc3)cc2OC[C@@H]1C`?
EWS-Fli block: 8; esBAF inh: -1

Results for O=C(CSc1nnc(-c2ccc(F)cc2)o1)NC1CCCCC1 ?
PAX8 inh HTS: -4; MITF TRPM1 inh: -7; MITF TRPM1 HTS: 5; Wnt act: 29; EWS-Fli block: -19

How did Cc1ccc2nc(-c3ccc(NC(=S)NC4CC(C)(C)NC(C)(C)C4)cc3)sc2c1 do in these assays?
PAX8 inh HTS: 91*; MITF TRPM1 inh: -45; MITF TRPM1 HTS: 49; Wnt act: -9; EWS-Fli block: 15; esBAF inh: 37

What do the screens show for `CN1CCN(C(=S)Nc2ccc(Cl)c(Cl)c2)CC1`?
PAX8 inh HTS: 126*; MITF TRPM1 inh: -8; MITF TRPM1 HTS: 11; Wnt act: -1; EWS-Fli block: 0

How did CC1=CC2C(C(O)CC3(C)C2CC(C)C32OCOC23COCO3)C2(C)C/C(=C\O)C(=O)C=C12 (stereo unspecified) do in these assays?
MITF TRPM1 inh: 80*; MITF TRPM1 HTS: -80; Wnt act: -25; EWS-Fli block: 40

How did CC(C)(C)c1ccc(C(=O)NCCc2ccccc2)cc1 do in these assays?
PAX8 inh HTS: -79; MITF TRPM1 inh: -79; MITF TRPM1 HTS: inconclusive; Wnt act: 29; EWS-Fli block: 33; esBAF inh: -21

Results for Cc1ccccc1C(=O)Nc1ccc(Br)cn1 ?
MITF TRPM1 inh: -98; MITF TRPM1 HTS: 96*; esBAF inh: inconclusive

How did O=C(Nc1ccc(F)cc1)N1CC(=O)N2[C@@H](CO)[C@@H](c3ccc(-c4ccc(F)cc4)cc3)[C@@H]2C1 do in these assays?
PAX8 inh HTS: 0; EWS-Fli block: 7

Screens deposited in PubChem BioAssay by Broad Institute.
